According to PubChem BioAssay (Tox21):
Inconclusive results are not listed. The source made the active and inactive calls. Unless noted, calls follow the shape of the dose curve; as a rule, active = well fitted curve in the direction sought with a large enough effect in the repeat runs; inconclusive = weak or mixed curves; inactive = no such curve, though single readings can be large; an effect the other way counts as inactive or inconclusive.

Experiments:
[1] = qHTS assay to identify small molecule agonists of the estrogen receptor alpha (ER-alpha) signaling pathway in the presence of an antagonist - cell viability counter screen (AID 1259386);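 also: cells exposed to compounds for 22 h at 37 °C before the viability read; nearly all actives have a fitted effect of over 30% in size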; also: potency is read from the fitted curve at half-maximal effect
In short: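 Cytotoxicity was measured in parallel with the ERE-luciferase agonist screen, in the same wells. The cells were VM7Luc4E2, which endogenously express ER-alpha, and treatment was with compounds plus 10.0nM ICI-182,780 for 22hr.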

[2] = molecular target: Progesterone receptor (Homo sapiens) (UniProt P06401); experiment: qHTS assay to identify small molecule agonists of the progesterone receptor (PR) signaling pathway (AID 1346784; calls by dose curve; also: nearly all actives have a fitted effect of over 30% in size)
Chain of Progesterone receptor (Homo sapiens) (P06401 whole entry, looked up): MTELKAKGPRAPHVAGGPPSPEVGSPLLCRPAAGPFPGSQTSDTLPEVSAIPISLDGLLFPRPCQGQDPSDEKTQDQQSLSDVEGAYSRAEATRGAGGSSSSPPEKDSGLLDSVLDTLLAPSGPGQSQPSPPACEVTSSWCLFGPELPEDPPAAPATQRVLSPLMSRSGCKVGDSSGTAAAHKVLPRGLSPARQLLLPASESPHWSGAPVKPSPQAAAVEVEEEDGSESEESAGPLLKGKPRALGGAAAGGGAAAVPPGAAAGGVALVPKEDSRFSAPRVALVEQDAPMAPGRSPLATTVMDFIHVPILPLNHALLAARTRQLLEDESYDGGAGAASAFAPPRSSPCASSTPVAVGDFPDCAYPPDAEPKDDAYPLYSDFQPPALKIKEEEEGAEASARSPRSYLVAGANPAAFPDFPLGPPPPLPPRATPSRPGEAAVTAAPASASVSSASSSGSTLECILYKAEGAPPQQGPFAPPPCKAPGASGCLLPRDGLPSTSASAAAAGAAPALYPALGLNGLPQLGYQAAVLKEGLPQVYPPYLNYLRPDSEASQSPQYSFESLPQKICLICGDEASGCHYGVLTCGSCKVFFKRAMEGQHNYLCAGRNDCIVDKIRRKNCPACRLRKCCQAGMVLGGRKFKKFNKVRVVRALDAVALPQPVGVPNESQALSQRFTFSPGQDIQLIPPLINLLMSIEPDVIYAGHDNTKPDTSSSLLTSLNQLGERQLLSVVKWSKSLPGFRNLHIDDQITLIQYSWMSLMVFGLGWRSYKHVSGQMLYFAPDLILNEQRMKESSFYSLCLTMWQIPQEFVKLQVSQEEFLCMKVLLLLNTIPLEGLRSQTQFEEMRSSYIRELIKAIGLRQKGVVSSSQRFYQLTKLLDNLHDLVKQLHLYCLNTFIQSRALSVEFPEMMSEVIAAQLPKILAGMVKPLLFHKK
In short: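 Reporter assay, GripTite PR-UAS-bla HEK 293T cells: 16 hr exposure to DMSO-dissolved compounds at 37C, 5% CO2, in steroid-depleted (2% charcoal-stripped FBS) medium; beta-lactamase measured by FRET fluorescence.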

[3] = qHTS assay to identify small molecule antagonists of the progesterone receptor (PR) signaling pathway - cell viability counter screen (AID 1346798); also: series mostly up to about 92 µM; nearly all actives have a fitted effect of over 50% in size
In short: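 In the same plates used for the beta-lactamase readout, cell viability of compound- and R5020-treated PR-UAS-bla HEK293T cells (16 hr, 37C) was assessed by CellTiter-Glo luminescence.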

[4] = qHTS assay to identify small molecule agonists of the progesterone receptor (PR) signaling pathway - cell viability counter screen (AID 1346799; calls by dose curve; also: nearly all actives have a fitted effect of over 45% in size; also: potency is read from the fitted curve at half-maximal effect)
In short: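 Multiplexed viability read: CellTiter-Glo luminescence, 30 min RT, following LiveBLAzer FRET measurement on PR-UAS-bla HEK293T cells exposed to compounds 16 hr.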

[5] = qHTS assay to identify small molecule antagonists of the TGF-beta/Smad signaling pathway - cell viability counter screen (AID 1346824); also: nearly all actives have a fitted effect of over 50% in size
In short: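 Cytotoxicity counter-screen run in the same wells as the beta-lactamase Smad reporter read: CellTiter-Glo luminescence after 30 min at room temperature. HEK 293T SBE-bla cells had 5 hr compound exposure at 37 C with TGF-beta1 (0.25 ng/mL stock).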

[6] = qHTS assay to identify small molecule agonists of the TGF-beta/Smad signaling pathway - cell viability counter screen (AID 1346829); also: top concentration of the series differs between compounds; nearly all actives have a fitted effect of over 45% in size
In short: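 Compound-treated SBE-bla HEK 293T cells (5 hr, 37 C) were assessed for viability with CellTiter-Glo in parallel with the reporter read.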

[7] = qHTS assay to identify small molecule agonists of the TGF-beta/Smad signaling pathway (AID 1346859; active = well fitted activation curve with a large enough effect in the signal ratio in the repeat runs, not every such curve was filed as active; the % refers to the signal ratio; also: series mostly up to about 77 µM)
In short: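 Screening used HEK 293T SBE-bla cells at 4,000/well. Test agents: 5 hr, 37 C. Detection: FRET substrate, 2 hr RT, then excitation 405 nm with emissions at 460 and 530 nm.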

[8] = molecular target: Thyrotropin-releasing hormone receptor (Homo sapiens) (UniProt P34981); experiment: qHTS assay to identify small molecule antagonists of the thyrotropin-releasing hormone receptor (TRHR) signaling pathway (AID 1346877; active = well fitted inhibition curve with a large enough effect in the repeat runs, not every such curve was filed as active; also: series mostly up to about 51 µM)
Chain of Thyrotropin-releasing hormone receptor (Homo sapiens) (P34981 whole entry, looked up): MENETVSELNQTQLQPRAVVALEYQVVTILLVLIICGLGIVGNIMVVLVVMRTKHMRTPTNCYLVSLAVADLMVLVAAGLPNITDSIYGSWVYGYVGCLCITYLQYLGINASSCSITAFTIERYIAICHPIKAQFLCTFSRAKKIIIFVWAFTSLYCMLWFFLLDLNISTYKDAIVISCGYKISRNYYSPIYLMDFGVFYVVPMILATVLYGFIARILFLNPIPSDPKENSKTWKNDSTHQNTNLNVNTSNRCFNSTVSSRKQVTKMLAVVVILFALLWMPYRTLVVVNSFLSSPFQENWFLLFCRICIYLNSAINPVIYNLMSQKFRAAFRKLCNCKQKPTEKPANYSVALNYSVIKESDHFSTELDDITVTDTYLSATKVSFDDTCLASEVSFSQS
In short: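 Antagonism is measured as suppression of the calcium response to 1 nM TRH in TRHR-HEK293 cells that have been dye-loaded for 2 h at 37 °C after overnight plating. Each compound is tested at 15 concentrations in triplicate.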

[9] = molecular target: Thyrotropin-releasing hormone receptor (Homo sapiens) (UniProt P34981); experiment: qHTS assay to identify small molecule agonists of the thyrotropin-releasing hormone receptor (TRHR) signaling pathway (AID 1346891; calls by dose curve; also: series mostly up to about 58 µM)
In short: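 Readout was intracellular calcium fluorescence in TRHR-Hek293 cells. Cells were incubated 18 h, dye-loaded 2 h at 37 °C, and treated with compound in agonist mode.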

[10] = molecular target: Progesterone receptor (Homo sapiens) (UniProt P06401); experiment: qHTS assay to identify small molecule antagonists of the progesterone receptor (PR) signaling pathway (AID 1346795; active = well fitted inhibition curve with a large enough effect in the signal ratio in the repeat runs, not every such curve was filed as active; the % refers to the signal ratio; also: potency is read from the fitted curve at half-maximal effect)
In short: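 Stimulus R5020 at 1 nM final; cells HEK293T PR-UAS-bla; medium with 2% charcoal-stripped FBS; compound exposure 16 hr at 37C, 5% CO2; detection by FRET beta-lactamase substrate, 2 hr, room temperature.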

Measured: Potency

CC(C)(C)N(NC(=O)c1ccc(Cl)cc1)C(=O)c1ccccc1
active: [1] 4.83 µM
inactive: [2] | [3] | [4] | [5] | [6] | [7] | [8] | [9]

COc1ccc(C(O)(c2cncnc2)C2CC2)cc1 (stereo not drawn)
inactive: [1] | [2] | [10] | [3] | [5] | [6] | [7] | [8] | [9]

CCOc1cccc(C2(N3CCN(c4ccccc4)CC3)CCC(C)CC2)c1 (stereo not drawn)
inactive: [1] | [2] | [10] | [4] | [5] | [6] | [7] | [8] | [9]

N#CC1(N=NC2(C#N)CCCCC2)CCCCC1
inactive: [1] | [2] | [3] | [4] | [5] | [6] | [7] | [8] | [9]

CC(C)(c1ccccc1)c1cc(-n2nc3ccccc3n2)c(O)c(C(C)(C)c2ccccc2)c1
inactive: [1] | [2] | [10] | [3] | [5] | [6] | [7] | [8] | [9]

CCCC1CCCCN1 (stereo not drawn)
inactive: [1] | [2] | [10] | [4] | [6] | [7] | [8] | [9]

C[N+](C)(C)CC1CO1 (stereo not drawn)
inactive: [1] | [2] | [10] | [3] | [5] | [6] | [7] | [8] | [9]

CCOP(=S)(S)OCC
inactive: [1] | [2] | [3] | [4] | [5] | [6] | [7] | [8] | [9]

Nc1ccccc1C(=O)OCCc1ccccc1
inactive: [1] | [2] | [3] | [4] | [5] | [6] | [7] | [8] | [9]

CCOP(=S)(OCC)SCSc1cc(Cl)ccc1Cl
inactive: [1] | [2] | [10] | [4] | [5] | [6] | [7] | [8] | [9]

FC(Cl)(Cl)C(F)(Cl)Cl
inactive: [1] | [2] | [3] | [4] | [5] | [6] | [7]

CN1CC[C@]23c4c5ccc(O)c4O[C@H]2[C@@H](O)CC[C@H]3[C@H]1C5
inactive: [1] | [2] | [10] | [3] | [6] | [7] | [8] | [9]

O=C(NCNC(=O)NC1C(=O)NC(=O)N1CO)NC1C(=O)NC(=O)N1CO (stereo not drawn)
inactive: [1] | [2] | [10] | [5] | [6] | [7] | [8] | [9]

O=C(NC(=O)c1cc(F)c(F)cc1Cl)Nc1cc(F)ccc1N1CCC(C(=O)O)CC1
inactive: [1] | [2] | [10] | [5] | [6] | [7] | [8] | [9]

CNC(=O)Oc1cccc(N=CN(C)C)c1
inactive: [1] | [2] | [10] | [3] | [5] | [6] | [7] | [8] | [9]

Cc1cccc(C)c1NC1=NCCCS1
inactive: [1] | [2] | [10] | [3] | [4] | [6] | [8] | [9]

CCCCCCCCP(=O)(O)O
inactive: [1] | [2] | [10] | [5] | [6] | [7] | [8] | [9]
active: [4] 27.3 µM

NP(N)(=O)NC(=O)c1ccc(F)cc1
inactive: [1] | [2] | [3] | [4] | [5] | [6] | [7] | [8] | [9]

OCCCl
inactive: [1] | [2] | [10] | [4] | [5] | [6] | [7]

CCCN(CCC)c1c([N+](=O)[O-])cc(C(C)C)cc1[N+](=O)[O-]
inactive: [1] | [2] | [3] | [4] | [6] | [7] | [8] | [9]

CC(C)CCCCCCCOC(=O)c1ccccc1C(=O)OCCCCCCCC(C)C
inactive: [1] | [2] | [10] | [3] | [5] | [6] | [7] | [8] | [9]

O=C=NC1CCCCC1
inactive: [1] | [2] | [10] | [4] | [5] | [6] | [7] | [8] | [9]

C=CCN1C[C@H](C)N([C@H](c2ccc(C(=O)N(CC)CC)cc2)c2cccc(OC)c2)C[C@H]1C
inactive: [1] | [2] | [10] | [3] | [5] | [6] | [8] | [9]

C[Si](Cn1cncn1)(c1ccc(F)cc1)c1ccc(F)cc1
inactive: [1] | [2] | [3] | [5] | [6] | [7] | [8] | [9]
active: [10] 15.4 µM

O=C(Cl)OCCOCCOC(=O)Cl
inactive: [1] | [2] | [10] | [3] | [5] | [6] | [7]

NNCCO
inactive: [1] | [2] | [3] | [4] | [5] | [6] | [7]

c1ccc2c(c1)-c1cccc3cccc-2c13
inactive: [1] | [2] | [3] | [4] | [5] | [6] | [7]

CC1(C)CC(=O)CC(C)(C)N1[O]
inactive: [1] | [2] | [3] | [4] | [5] | [6] | [7] | [8] | [9]

Nc1ccccc1C(=O)OCC(O)CO (stereo not drawn)
inactive: [1] | [2] | [3] | [4] | [6] | [7] | [8] | [9]
